BJeLR viab HTS: compounds reducing viability of BJeLR cells; BJeLR fibroblasts viability, CellTiterGlo ATP luminescence, 48 h; HRASV12, hTERT and SV40 LT/ST transformed; viability loss activity score, % (no concentration beside the values); 30,000 compounds, 0.64% hits; in the data active means viability loss activity score above about 50%; inconclusive means no clear call, values can overlap the other calls; inactive means below about 35%;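 further: higher score means fewer live cells and less ATP luminescence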
A1 inh: A1 inhibition; caspase activation, % (no concentration beside the values); 21,000 compounds, 0.51% hits; MEF A1-2A-BIM cells, caspase-Glo luminescence, 3 h; percent of clofoctol signal, DMSO as zero;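 active means most replicate scores above 10, or exactly half above 10 with mean activity above 10; inconclusive means mean activity below 10 while half the replicates exceed 10; inactive means most replicate scores below 10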;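 further: effector caspase 3 and 7 activity cleaving a DEVD luciferin substrate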
* marks the source's active call; other numbers are inactive results; ? = inconclusive; . = no result given. Only some compounds are listed: those with a hit (about 0.86% of all), similar ones and a draw of the others.

SMILES	BJeLR viab HTS	A1 inh
CN(C)/C=N/c1nnc(SCC(=O)c2ccc(F)cc2)s1	2	0
O=c1cc(N2CCOCC2)oc2c(-c3ccccc3)cccc12	5	11*
N#Cc1c(C(F)(F)F)cc(-c2cccs2)nc1S/C=C/C(=O)c1ccccc1	57*	0
N#Cc1c(-c2ccccc2)cc(-c2cccs2)nc1SCS(=O)Cc1ccccc1 (stereo not given)	-7	0
Cc1noc(C)c1S(=O)(=O)Nc1ccc2c(c1)C(=O)N([C@@H](C)CO)C[C@@H](C)[C@H](CN(C)Cc1ccncc1)O2	1	0
CC1CCC/C=C/C(=O)c2c(O)cc(O)cc2CC(=O)O1 (stereo not given)	4	0
Cc1nc(Oc2ccc(NC(=O)c3ccccc3)cc2)c2c3c(sc2n1)CCC3	8	29*
C=C1C(=O)O[C@H]2C1[C@H](OC(=O)/C(C)=C/CO)C/C(C)=C\CC[C@@]1(CO)OC21 (stereo not given in full)	2	0
CC1(C)CC[C@]2(C(=O)OC3OC(CO)C(O)C(O)C3O)CC[C@]3(C)C(=CCC4[C@@]5(C)CC[C@H](OC6OC(C(=O)O)C(O)C(O)C6O)C(CO)(CO)C5CC[C@]43C)[C@@H]2C1 (stereo not given in full)	133*	2
O=C(COC(=O)c1ccc(Br)cc1)c1ccc(Br)cc1	2	-1
O=c1oc(-c2ccccn2)nc2ccccc12	-1	-5
C[C@@H]1CN([C@H](C)CO)C(=O)c2cc(NC(=O)CCC(F)(F)F)ccc2O[C@H]1CN(C)C(=O)Nc1cccc2ccccc12	0	0
CO[C@@H]1CC(OC2CCC3(C)C(CCC45CCC(C6=CC(=O)OC6)C(C)(CCC43)C5=O)C2)O[C@H](C)[C@@H]1O[C@@H]1O[C@H](CO[C@@H]2O[C@H](CO)[C@@H](O)[C@H](O)[C@H]2O)[C@@H](O)[C@H](O)[C@H]1O (stereo not given in full)	92*	0
O=C(/C=C/Oc1ccc(Cl)cc1)c1ccc(Br)cc1	8	11*
C=C1C(=O)O[C@H]2C1[C@H](OC(=O)/C(C)=C/CO)C/C(C)=C\CC[C@@]1(C)OC21 (stereo not given in full)	-7	0
CC1(C)CC[C@@]2(C(=O)O[C@@H]3O[C@H](CO)[C@@H](O)[C@H](O)[C@H]3O)C(C1)C1=CCC3[C@@]4(C)CC[C@@H](O[C@@H]5O[C@H](CO)[C@@H](O)[C@H](O)[C@H]5O[C@@H]5O[C@H](CO)[C@@H](O)[C@H](O)[C@H]5O)C(C)(C)C4CC[C@@]3(C)[C@]1(C)C[C@H]2O (stereo not given in full)	-4	0
C[C@H](CO)N1C[C@H](C)[C@@H](CN(C)Cc2ccc(Cl)c(Cl)c2)Oc2c(NS(=O)(=O)c3ccc(Cl)cc3)cccc2C1=O	-6	.
CC(C)CCOc1ccc(C(=O)C(CN2CCOCC2)c2ccccc2)cc1 (stereo not given)	78*	1
CC(C)NC(=O)N(C)C[C@@H]1Oc2ccc(NC(=O)NC3CCCCC3)cc2C(=O)N([C@@H](C)CO)C[C@H]1C	2	0
C=CCc1ccc(O[C@@H]2O[C@H](CO)[C@@H](O)[C@H](O)[C@H]2O)c(O[C@@H]2O[C@H](CO)[C@@H](O)[C@H](O)[C@H]2O)c1	70*	0
O=C(NCCC1=CCCCC1)c1ccc2c(Cl)c3c(nc2c1)CCC3	-1	-1
O=C(c1ccc2c(c1)C(=O)c1ccccc1-2)c1ccccc1Br	5	0
C[C@@H]1CN([C@H](C)CO)C(=O)c2cc(NS(=O)(=O)c3ccc(F)cc3)ccc2O[C@H]1CN(C)Cc1ccc(Oc2ccccc2)cc1	-1	0
CCc1ccc(N=Cc2c(O)[nH]c(=S)[nH]c2=O)cc1	-7	-1
COc1cc2c(Cc3ccc(OC)c(OC)c3)nccc2cc1O	13	-1
SMILES	BJeLR viab HTS	A1 inh
COC(=O)CN(Cc1ccccc1)S(=O)(=O)c1ccc(C)cc1	2	0
COc1cccc2c1C(c1ccc3c(c1O)C(=O)CC(C)C3O)OC2=O (stereo not given)	1	1
CCOC(=O)N1CCN(C(=O)c2cccn3c(=O)c4cc5ccccc5cc4nc23)CC1	-5	-1
COc1ccc(/C=c2/[nH]/c(=C\C(=O)c3ccccc3)c(=O)[nH]c2=O)cc1OC	4	7
Cc1[nH]c2ccccc2c1Sc1ccccc1	1	11*
CNC[C@@H]1Oc2ccc(NC(=O)Nc3c(C)noc3C)cc2C(=O)N([C@H](C)CO)C[C@H]1C	-1	16*
C[C@H]1CN([C@@H](C)CO)C(=O)c2cc(NC(=O)Cn3cnnn3)ccc2O[C@H]1CN(C)C(=O)Nc1cccc2ccccc12	1	0
N#Cc1ccc(-c2csc(-c3ccc(C(F)(F)F)cc3)n2)cc1	-3	0
OC(CN1CCOCC1)c1ccccc1 (stereo not given)	-3	-1
Cn1cc(C2=C(c3cn(CCCSC(=N)N)c4ccccc34)C(=O)NC2=O)c2ccccc21	56*	4
CC1=CC(C)(C)N(S(=O)(=O)c2ccc(C)cc2)c2ccccc21	57*	1
COc1ccc(NC(=O)c2ccc3c(c2)NC(=O)c2ccccc2S3)cc1Cl	11	0
CCCCC1CCC(C(=O)Nc2c3c(nn2-c2ccc(F)cc2)CS(=O)(=O)C3)CC1 (stereo not given)	0	15*
C[C@H](CO)N1C[C@H](C)[C@H](CN(C)C)Oc2ccc(NS(=O)(=O)c3ccccc3)cc2C1=O	-1	1
C[C@H]1CN([C@@H](C)CO)C(=O)c2cccc(NS(=O)(=O)c3cccs3)c2O[C@@H]1CN(C)Cc1ccccc1	0	.
Cc1ccc(-c2ccc(=O)n(CC(=O)N3CCCCC3)n2)cc1	-5	0
C/C=C(\C)C(=O)O[C@@H]1[C@@H](OC(C)=O)C2[C@@]3(C)CC[C@H](OC4CC(OC)C(OC5CC(OC)C(OC6CC(OC)C(OC7OC(C)C(OC8OC(CO)C(O)C(O)C8O)C(OC)C7O)C(C)O6)C(C)O5)C(C)O4)CC3=CC[C@@]2(O)[C@@]2(O)CC[C@H](C(C)=O)[C@@]12C (stereo not given in full)	-14	1
CCCSc1nc2c([nH]c3ccccc32)c(=O)n1-c1ccc(F)cc1	2	.
C[C@@H]1CN([C@@H](C)CO)C(=O)c2cccc(NS(=O)(=O)c3cccs3)c2O[C@@H]1CN(C)C(=O)Nc1ccccc1	2	.
COc1ccc(CN(C)C[C@@H]2Oc3c(NC(=O)C4CCOCC4)cccc3C(=O)N([C@H](C)CO)C[C@H]2C)cc1	6	.
O=S(=O)(c1ccc(-c2csc(Nc3ccc(Br)cc3)n2)cc1)N1CCCCC1	9	15*
C[C@H](CO)N1C[C@H](C)[C@H](CN(C)Cc2ccc(-c3ccccc3)cc2)Oc2ccc(NC(=O)CCN3CCOCC3)cc2C1=O	2	-1
O=C(CN1C(=O)CCc2ccccc21)NC1CCCc2ccccc21 (stereo not given)	-1	-1
CSc1ccccc1NC(=O)CSc1nc2ccc(C)cc2[nH]1	-2	1
CO[C@@]12[C@H](COC(N)=O)C3=C(C(=O)C(C)=C(N)C3=O)N1C[C@@H]1N[C@@H]12	58*	-1
C[C@@H]1CN([C@@H](C)CO)C(=O)c2cc(NS(=O)(=O)c3ccccc3)ccc2O[C@@H]1CN(C)C(=O)Nc1ccc(C(F)(F)F)cc1	-8	1
COc1ccc(S(=O)(=O)N(C)C[C@@H]2Oc3c(NS(=O)(=O)c4ccc(C)cc4)cccc3C(=O)N([C@@H](C)CO)C[C@H]2C)cc1	-2	.
CC(=O)OC[C@]12[C@H](OC(C)=O)[C@H](OC(C)=O)[C@@H]3[C@@H](OC(C)=O)[C@@]14O[C@@]3(C)COC(=O)c1ncccc1CC[C@H](C)C(=O)O[C@@H]([C@H](O)[C@@H]2OC(=O)c1ccccc1)[C@]4(C)O	51*	2
C[C@@H]1O[C@@H](O[C@H]2[C@H](O[C@H]3CC[C@@]4(C)C(CC[C@]5(C)C4CC=C4[C@@H]6CC(C)(C)CC[C@]6(C(=O)O[C@@H]6O[C@H](CO[C@@H]7O[C@H](CO)[C@@H](O)[C@H](O)[C@H]7O)[C@@H](O)[C@H](O)[C@H]6O)CC[C@]45C)[C@]3(C)CO)OC[C@H](O)[C@@H]2O)[C@H](O)[C@H](O)[C@H]1O (stereo not given in full)	-4	0
COc1ccc(NC(=O)Nc2cccc3c2O[C@@H](CN(C)C(=O)Nc2c(C)noc2C)[C@@H](C)CN([C@H](C)CO)C3=O)cc1	0	.
